High-throughput results from PubChem BioAssay.
PLK1 PBD inh: inhibitors of human PLK1 polo-box domain binding; P53350; Plk1 PBD binding of FITC phosphopeptide, fluorescence polarization; Potency, µM, most hits filed as inhibitors; actives 2.8% (n = 360,000); AID 720504; further: series mostly up to about 57 µM; nearly all actives have a fitted effect of over 65% in size
Sfp inh: blocks B. subtilis Sfp PPTase activity | Q9F4F7 | Biochemical Sfp PPTase activity, qHTS | AID 1490 | Potency, µM, actives largely listed as inhibitors | actives 3.5% (n = 310,000);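 further: the enzyme is Sfp with the accession as filed and its product quenches rhodamine fluorescence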
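Compounds were incubated with enzyme (final 15 nM) for 15 min at room temperature before substrate addition started the reaction. Fluorescence at 525 nm excitation, 598 nm emission was recorded immediately and after 30 minutes.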
G9a block: G9a (human) methyltransferase inhibition; Q96KQ7; G9a H3K9 monomethylation, AlphaScreen, 2 h; Potency, µM (titrated, usually from 102 µM), actives largely listed as inhibitors; actives 8.8% (n = 350,000); AID 504332; further: nearly all actives have a fitted effect of over 75% in size
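Readings reflect AlphaScreen signal from monomethyl-H3K9 antibody detection. HMT at 20 nM; substrate b-H3K9 500 nM; cofactor SAM 20 uM; 2 h RT reaction; compounds tested as titrations in qHTS with 15 min preincubation.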
HP1b binding inh: HP1-beta chromodomain-methylated histone interaction inhibition | P83916 | AlphaScreen HP1-beta / biotin-H3K9me3 peptide binding | Potency, µM (doses to about 114 µM), actives largely listed as inhibitors | actives 0.56% (n = 390,000); further: nearly all actives have a fitted effect of over 70% in size
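AlphaScreen: HP1-beta (50 nM) preformed 30 min with biotin-H3(1-18)K9me3 peptide (50 nM) in PBS pH 7.4, 0.01% Tween-20. Compound added for 30 min at RT, then streptavidin donor/nickel chelate acceptor beads (10 ug/mL) for 30 min.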
JMJD2A Tudor: blocks the human JMJD2A Tudor domain. O75164. AlphaScreen JMJD2A-Tudor / H3K4me3 peptide binding. Potency, µM (series often up to 114 µM), actives largely listed as inhibitors. actives 4.4% (n = 390,000). AID 504339; further: nearly all actives have a fitted effect of over 50% in size
BAZ2B block: BAZ2B (human) inhibition; AlphaScreen BAZ2B-H3K14Ac peptide displacement; Potency, µM (top dose mostly 114 µM), actives largely listed as inhibitors; actives 4.4% (n = 360,000); AID 504333; further: nearly all actives have a fitted effect of over 60% in size
Target sequence (Q9UIF8 whole entry, looked up): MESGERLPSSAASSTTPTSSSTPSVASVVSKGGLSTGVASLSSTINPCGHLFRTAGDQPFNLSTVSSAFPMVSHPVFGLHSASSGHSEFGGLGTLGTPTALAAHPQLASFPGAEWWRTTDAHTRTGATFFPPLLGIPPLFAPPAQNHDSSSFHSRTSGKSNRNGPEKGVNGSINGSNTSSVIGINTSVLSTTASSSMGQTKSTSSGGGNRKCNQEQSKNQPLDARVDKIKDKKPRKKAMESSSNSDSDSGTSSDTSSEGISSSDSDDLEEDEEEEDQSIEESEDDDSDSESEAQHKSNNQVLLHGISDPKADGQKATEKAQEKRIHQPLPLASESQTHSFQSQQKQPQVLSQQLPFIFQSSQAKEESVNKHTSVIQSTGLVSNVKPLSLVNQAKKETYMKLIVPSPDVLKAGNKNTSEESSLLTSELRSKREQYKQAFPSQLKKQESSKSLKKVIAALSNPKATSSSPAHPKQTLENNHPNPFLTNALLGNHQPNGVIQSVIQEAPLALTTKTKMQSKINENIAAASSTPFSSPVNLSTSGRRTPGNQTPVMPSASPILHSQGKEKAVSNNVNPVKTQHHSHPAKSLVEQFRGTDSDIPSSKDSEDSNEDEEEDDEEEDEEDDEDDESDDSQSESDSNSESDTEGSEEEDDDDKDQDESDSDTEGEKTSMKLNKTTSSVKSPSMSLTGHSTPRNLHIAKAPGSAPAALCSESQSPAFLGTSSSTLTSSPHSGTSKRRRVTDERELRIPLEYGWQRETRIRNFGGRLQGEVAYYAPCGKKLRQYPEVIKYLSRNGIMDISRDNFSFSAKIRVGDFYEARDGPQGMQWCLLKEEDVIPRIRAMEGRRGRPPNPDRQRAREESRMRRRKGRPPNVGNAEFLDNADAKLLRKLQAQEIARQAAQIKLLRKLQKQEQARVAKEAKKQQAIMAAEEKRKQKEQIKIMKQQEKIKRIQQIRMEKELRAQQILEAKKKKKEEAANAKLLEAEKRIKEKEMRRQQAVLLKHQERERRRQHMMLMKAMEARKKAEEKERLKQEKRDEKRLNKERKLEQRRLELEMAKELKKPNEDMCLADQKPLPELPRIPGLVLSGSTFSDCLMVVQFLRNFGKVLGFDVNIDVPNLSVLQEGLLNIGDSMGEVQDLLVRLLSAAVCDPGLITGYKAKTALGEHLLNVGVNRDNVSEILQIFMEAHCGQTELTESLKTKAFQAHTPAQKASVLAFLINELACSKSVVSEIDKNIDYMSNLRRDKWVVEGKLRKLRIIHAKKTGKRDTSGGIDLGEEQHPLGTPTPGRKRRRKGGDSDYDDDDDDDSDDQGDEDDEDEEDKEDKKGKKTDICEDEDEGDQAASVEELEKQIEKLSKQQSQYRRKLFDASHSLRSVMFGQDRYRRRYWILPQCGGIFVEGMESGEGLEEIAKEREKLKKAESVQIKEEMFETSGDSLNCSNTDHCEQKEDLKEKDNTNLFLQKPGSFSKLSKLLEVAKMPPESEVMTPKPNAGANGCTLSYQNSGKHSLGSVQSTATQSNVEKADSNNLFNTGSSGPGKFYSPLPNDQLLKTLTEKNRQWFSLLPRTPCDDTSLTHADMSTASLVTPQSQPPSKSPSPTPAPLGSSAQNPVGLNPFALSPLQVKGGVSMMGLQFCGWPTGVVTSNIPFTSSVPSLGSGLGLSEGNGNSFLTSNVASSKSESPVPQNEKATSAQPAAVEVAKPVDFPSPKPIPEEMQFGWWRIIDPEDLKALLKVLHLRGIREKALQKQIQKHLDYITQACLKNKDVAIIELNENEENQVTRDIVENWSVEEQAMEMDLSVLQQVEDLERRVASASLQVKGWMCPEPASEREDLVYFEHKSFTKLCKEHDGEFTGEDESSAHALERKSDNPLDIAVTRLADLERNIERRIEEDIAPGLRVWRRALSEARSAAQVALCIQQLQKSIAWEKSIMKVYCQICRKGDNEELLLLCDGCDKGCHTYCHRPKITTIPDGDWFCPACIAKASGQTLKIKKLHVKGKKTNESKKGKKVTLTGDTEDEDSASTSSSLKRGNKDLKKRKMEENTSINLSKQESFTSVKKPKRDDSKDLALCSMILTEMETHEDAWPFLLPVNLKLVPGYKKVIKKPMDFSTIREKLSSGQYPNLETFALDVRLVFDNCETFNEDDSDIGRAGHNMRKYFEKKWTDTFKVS
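Compounds, titrated to a top concentration of 110 uM, were incubated 30 min at room temperature with preformed BAZ2B/acetyl-K14 H3 peptide complex (50 nM each). Proximity signal was measured by AlphaScreen after 20 min with beads.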
Each line names hits and unclear results; the compound was inactive in the other large screens; ! = not active in a repeat. Shown are actives, neighbours in structure and some others; about 12% of the full set was active somewhere. The call rests on the fitted dose curve; in most records, active means well fitted curve in the direction sought with a large enough effect; inconclusive means small, poorly fitted or top-dose-only effect, or another doubt; inactive means no such curve, though single readings can be large; an effect the other way counts as inactive or inconclusive.

O=C(O)/C=C/C(=O)NC1CCS(=O)(=O)C1 (centres undefined)	G9a block 3.16µM, BAZ2B block inconclusive
COC(=O)N/N=C/c1ccc(-c2ccc(Cl)cc2Cl)o1	none
Cc1c(OCC(=O)NCC2CCC(C(=O)O)CC2)ccc2c(-c3ccccc3)cc(=O)oc12 (centres undefined)	none (no result: G9a block)
COc1ccccc1CNC(=O)c1cnc2sc(N3CCCCC3)nn2c1=O	none (no result: PLK1 PBD inh, Sfp inh)
COc1ccccc1NC(=S)NNC(=O)c1ccccc1Br	G9a block 35.5µM
CCc1nnc(NC(=O)CCN2C(=O)C3CCCCC3C2=O)s1 (centres undefined)	none
Cc1ccn2c(NC3CCCC3)c(-c3ccccn3)nc2c1	G9a block inconclusive, JMJD2A Tudor 50.1µM, BAZ2B block 50.1µM
Cc1[nH]n(-c2ccc(Cl)cc2)c(=O)c1C(=O)c1ccccc1	none (no result: G9a block)
COc1ccccc1OCC(=O)Nc1ccccn1	G9a block 20µM
CN1CCc2c(sc3c2C(=O)NC(c2ccc4c(c2)OCO4)N3)C1 (centres undefined)	Sfp inh inconclusive
CC(C)c1ccc(CN2CCN(S(=O)(=O)c3ccc(Cl)s3)CC2)cc1	none (no result: Sfp inh)
CN(C)CCCN(C(=O)CCOc1ccccc1)c1nc2c(F)cccc2s1	PLK1 PBD inh inconclusive, Sfp inh 50µM, G9a block 22µM (no result: BAZ2B block)
COc1ccc2c(c1)c1c(c(=O)n(-c3ccc(C)cc3)c(=O)n1CC(=O)NCc1ccc(C)cc1)n2C	none (no result: PLK1 PBD inh, Sfp inh)
Cc1cc(CN(C)C(=O)c2ccc3nc(Cc4ccccc4F)oc3c2)on1	none
CN(C)c1ccc(/C=c2\sc3n(c2=O)CCCN=3)cc1	G9a block 3.2µM
Nc1nc(SC2c3cccc4cccc(c34)C2NS(=O)(=O)c2ccccc2)n[nH]1 (centres undefined)	G9a block 3.2µM, HP1b binding inh inconclusive, BAZ2B block inconclusive
CCc1cc2c(cc3c(=O)n(CCCC(=O)NCc4cccc(Br)c4)ncn32)s1	none (no result: PLK1 PBD inh, Sfp inh)
COc1cccc(C2C(C(=O)c3cc4ccccc4o3)=C(O)C(=O)N2CCN2CCOCC2)c1 (centres undefined)	G9a block 44.7µM
COc1cccc(OC)c1C(=O)Nc1ccc(N2CCCC2)cc1	G9a block 12.6µM, JMJD2A Tudor inconclusive, BAZ2B block inconclusive
COc1ccc(NC(=S)N2CCc3ccccc32)cc1OC	G9a block 50µM, BAZ2B block inconclusive
Cc1ccc(NC(=O)Nc2c[nH]c(=O)[nH]c2=O)c(Cl)c1	none (no result: PLK1 PBD inh, Sfp inh)
CCOc1cc(N2CCOCC2)c(OCC)cc1NC(=O)c1ccccc1	G9a block inconclusive, BAZ2B block inconclusive
O=C(NCc1ccco1)c1ccccc1-c1nc(-c2ccc(F)cc2)no1	G9a block inconclusive
COc1cc2c(cc1OC)/C(=C/C(=O)c1ccc(C)cc1)NCC2	G9a block 50µM, JMJD2A Tudor inconclusive, BAZ2B block inconclusive
COC(=O)c1cc2occc2n1Cc1nc(-c2cccc(Br)c2)oc1C	none (no result: PLK1 PBD inh, Sfp inh)
Cn1cnc2c(ncn2[C@@H]2O[C@H](CO)[C@@H](O)[C@H]2O)c1=N	none (no result: PLK1 PBD inh, HP1b binding inh, JMJD2A Tudor, BAZ2B block)
c1cc(C2CCN(Cc3nc(-c4ccc5c(c4)OCO5)no3)CC2)ccn1	G9a block 3.5µM, JMJD2A Tudor 79µM, BAZ2B block 56µM
COC(=O)c1ccc(/C=C/c2ccc3cccc(OC(C)=O)c3n2)cc1	Sfp inh 18µM
CC1(C)Cc2c(sc3nnn(Cc4ccccc4)c(=O)c23)CO1	PLK1 PBD inh inconclusive, G9a block 12.6µM
COc1ccccc1N1CCN(C(c2cc3ccc(C)cc3[nH]c2=O)c2nnnn2C2CCCC2)CC1 (centres undefined)	Sfp inh 40µM, G9a block 28µM, JMJD2A Tudor inconclusive, BAZ2B block inconclusive
Cc1ccc(OCCCn2ccnc2)c(Br)c1	G9a block 14µM, HP1b binding inh inconclusive, JMJD2A Tudor 22µM, BAZ2B block 56µM
CC(C)C[C@H](NC(=O)NCc1ccc(Cl)cc1)C(=O)O	G9a block 35µM
COCCNC(=S)N/N=C(\C)c1ccc(C)c([N+](=O)[O-])c1	JMJD2A Tudor inconclusive
CCCCCCn1c(SCC(C)C)nc2c1c(=O)[nH]c(=O)n2C	G9a block inconclusive
Cc1[nH]n(-c2ccccc2)c(=O)c1/C=N/N(C)c1ccccc1	G9a block 13µM, JMJD2A Tudor inconclusive, BAZ2B block inconclusive
Cc1cccc(NC(=O)c2cnn3ccccc23)c1C	PLK1 PBD inh 27µM
CCC(CC)c1nnc(NC(=O)CS(=O)(=O)Cc2ccccc2)s1	PLK1 PBD inh inconclusive (no result: Sfp inh, G9a block, BAZ2B block)
Cn1c2ccccc2c(=O)c2c(=O)n(-c3ccccc3)c(-c3ccc(C(C)(C)C)cc3)nc21	none
Cc1cccc(Oc2ccc(NC(=O)c3ccccc3C(=O)O)cc2)c1C	G9a block inconclusive, BAZ2B block inconclusive
N#Cc1cc2c(nc1SC1CCCCC1O)CCCC2 (centres undefined)	none
CCOc1ccc(OCC)c(NC(=O)c2cc(S(=O)(=O)N3CCCC3)cn2C)c1	none (no result: PLK1 PBD inh, Sfp inh)
COc1ccc(-c2cnc(C(N)=O)c(=O)[nH]2)cc1	none (no result: Sfp inh, G9a block, HP1b binding inh, JMJD2A Tudor, BAZ2B block)
O=C(CN1CCN(Cc2ccccc2Cl)CC1)N/N=C/c1ccccn1	G9a block 50µM
Cc1ccccc1N1C(=O)c2ccccc2N2C(=O)c3ccccc3C12 (centres undefined)	G9a block inconclusive
NC(=O)N/N=C/c1c(F)c(F)c(F)c(F)c1F	PLK1 PBD inh 21.2µM, JMJD2A Tudor 11.2µM (no result: G9a block)
Cc1nc2cnc(Oc3cccc(Cl)c3)nc2n(CCc2ccccc2)c1=O	none (no result: PLK1 PBD inh, HP1b binding inh, JMJD2A Tudor, BAZ2B block)
COc1ccc(OC)c(Cc2nnc(CCC(=O)NCc3ccc(C)s3)o2)c1	G9a block 25.1µM, BAZ2B block inconclusive
Cc1ccc(CNC(=O)c2cn(C3CCCCC3)c(=O)c3c2c2ccccc2n3C)o1	PLK1 PBD inh inconclusive, Sfp inh 18µM, G9a block 50µM
CCN(C(=O)c1nn(-c2ccc(C)cc2)c(=O)c2c1c1ccccc1n2C)c1ccc(F)cc1	G9a block 1.3µM (no result: PLK1 PBD inh, Sfp inh, BAZ2B block)
